# According to PubChem BioAssay:
# Activity calls are given as the source filed them.
# Tests used:
# [1] = system: Plasmodium falciparum Sir2 (PF13_0152, Sir2A); experiment: Plasmodium falciparum Sir2A binding compounds – biochemical, small-molecule microarray, 635 nm fluorescence, primary screen (AID 1098); conditions: fluorescence 635 nm, higher = more signal;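 further: score merges spot fluorescence intensity with its signal-to-noise ratio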
# [2] = probe aDKK1 binding to arrayed compounds – biochemical, biotinylated probe, 635/667 nm fluorescence, primary screen (AID 1099); conditions: small-molecule microarray, higher = more signal;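 further: score merges 667nm spot fluorescence with signal to noise across triplicate slides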
# [3] = probe aCHRDL2 binding to arrayed compounds – biochemical, biotinylated probe, 635/667 nm fluorescence, primary screen (AID 1100); conditions: small-molecule microarray, higher = more signal
# [4] = change in splice reporter luminescence, either direction, cell-based, HEK293, spliceosome inhibition project, primary screen (AID 1101); conditions: HEK293 splicing luciferase reporter, 24 h, higher = more signal, called active from +8 up or from −8 down;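 further: HEK293 cells carrying a splicing-competent luciferase reporter gene; test concentration not given here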
# [5] = biological target: Fibroblast growth factor 10 (Homo sapiens) (UniProt O15520); experiment: compounds binding fibroblast growth factor 10 – biochemical, small-molecule microarray, 635 nm fluorescence, primary screen (AID 1102); conditions: FGF10 binding, fluorescence 635 nm, higher = more signal
# [6] = system: glycogen synthase kinase-3 (GSK3A per assay name; protocol says GSK3B); experiment: compounds binding glycogen synthase kinase-3 – biochemical, small-molecule microarray, 635 nm fluorescence, GSK3A, primary screen (AID 1103); conditions: fluorescence 635 nm, higher = more signal; further: the record names both GSK3A and GSK3B
# [7] = biological target: Epidermal growth factor receptor (Homo sapiens) (UniProt P00533); experiment: compounds binding epidermal growth factor receptor – biochemical, small-molecule microarray, 635 nm fluorescence, primary screen (AID 1104); conditions: EGFR binding, higher = more signal;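 further: score merges 667 nm emission intensity with spot signal to noise over triplicate slides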
# [8] = biological target: Follistatin-related protein 3 (Homo sapiens) (UniProt O95633); experiment: compounds binding follistatin-related protein 3 – biochemical, small-molecule microarray, 635 nm fluorescence, primary screen (AID 1105); conditions: FSTL3 binding, higher = more signal;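 further: score merges emission near 667 nm and signal to noise per printed spot across three slides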
# [9] = biological target: Dickkopf-related protein 1 (Homo sapiens) (UniProt O94907); experiment: small molecules binding DKK1 protein – biochemical, small-molecule microarray, 635 nm fluorescence scan, primary screen (AID 1106); conditions: higher = more signal;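 further: score merges emission near 667 nm with signal to noise over three replicate slides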
# [10] = system: Inhibin beta A chain (activin A); experiment: small molecules binding activin A – biochemical, small-molecule microarray, 635 nm fluorescence scan, primary screen (AID 1107); conditions: INHBA, higher = more signal;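 further: mouse activin A protein probed at 4.33 µg/mL on printed slides; score merges bound-protein fluorescence near 667 nm with spot signal-to-noise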
# [11] = system: Human papillomavirus type 1a protein E7 (residues 44-93); experiment: small molecules binding HPV E7 44-93 – biochemical, small-molecule microarray, residues 44-93, 635 nm fluorescence, primary screen (AID 1108); conditions: fluorescence 635 nm, higher = more signal;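 further: E7 fragment applied at 1 µg/mL in TBST for 1 h at 4 C; score combines spot fluorescence with its signal to noise ratio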
# [12] = hepatitis C replication reporter changes, two-sided – Huh7 cells, luciferase reporter, HCV replication inhibitor project, primary screen (AID 1109); conditions: Huh7 HCV replicon luciferase reporter, 48 h; higher = more signal;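 further: huh7 hepatoma cells harbouring a luciferase neomycin HCV replicon reporter; luciferase luminescence as measure of HCV replicon replication; test concentration not given here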
# [13] = biological target: Left-right determination factor 2 (Homo sapiens) (UniProt O00292); experiment: small molecules binding LEFTY2 protein – biochemical, small-molecule microarray, 635 nm fluorescence scan, primary screen (AID 1110); conditions: higher = more signal
# [14] = biological target: Calmodulin-1 (Homo sapiens) (UniProt P0DP23); experiment: small molecules binding calmodulin-1 with EGTA – biochemical, small-molecule microarray, Cy5-labelled CALM1, profiling panel (AID 1111); conditions: Cy5-CALM1 binding fluorescence, higher = more signal;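 further: labelled calmodulin applied in Tris saline Tween buffer holding calcium plus EGTA and DTT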
# [15] = biological target: Calmodulin-1 (Homo sapiens) (UniProt P0DP23); experiment: small molecules binding Ca-loaded calmodulin-1 – biochemical, small-molecule microarray, Cy5-labelled CALM1, plus calcium, artefact control for SMM control-protein annotation, profiling panel (AID 1112); conditions: Cy5-CALM1 binding fluorescence, higher = more signal;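 further: score merges spot fluorescence with signal to noise from triplicate slides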
# [16] = probe aWnt5a binding to arrayed compounds – biochemical, biotinylated probe, 635/667 nm fluorescence, primary screen (AID 1113); conditions: small-molecule microarray, higher = more signal;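 further: score merges 667 nm fluorescence intensity with signal-to-noise per printed feature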
# [17] = probe aShh binding to arrayed compounds – biochemical, biotinylated probe, 635/667 nm fluorescence, primary screen (AID 1114); conditions: small-molecule microarray, higher = more signal;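 further: probe is biotin-labelled aShh protein from a stem cell growth factor screen; measures binding of labelled protein to compounds printed on the slide; score merges feature fluorescence at 667 nm with signal-to-noise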
# [18] = probe aNog binding to arrayed compounds – biochemical, biotinylated probe, 635/667 nm fluorescence, primary screen (AID 1115); conditions: small-molecule microarray, higher = more signal;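 further: probe is biotinylated aNog protein used at 0.15 µg/mL for 1 h at 4 C; z-score combines 667 nm fluorescence of each spot with its signal to noise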
# [19] = biological target: Torsin-1A-interacting protein 1 (Homo sapiens) (UniProt Q5JTV8); experiment: compound microarray binding of lysate hLAP1 – cell lysate, small-molecule microarray, COS7 lysate, 635/667 nm fluorescence, primary screen (AID 1116); conditions: 635 nm fluorescence, higher = more signal
# [20] = biological target: Alpha-bungarotoxin (Bungarus multicinctus) (UniProt P60615); experiment: compounds binding labelled alpha-BTX control protein – biochemical, small-molecule microarray, Alexa647 label, 635/667 nm fluorescence, artefact control for SMM control protein annotation, profiling panel (AID 1117); conditions: alpha-BTX-A647 binding fluorescence, higher = more signal
# Alpha-bungarotoxin (Bungarus multicinctus), sequence (P60615 whole entry, looked up): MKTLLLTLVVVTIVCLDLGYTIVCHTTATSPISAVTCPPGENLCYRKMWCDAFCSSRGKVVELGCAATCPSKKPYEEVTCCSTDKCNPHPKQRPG
# Dickkopf-related protein 1 (Homo sapiens), sequence (O94907 whole entry, looked up): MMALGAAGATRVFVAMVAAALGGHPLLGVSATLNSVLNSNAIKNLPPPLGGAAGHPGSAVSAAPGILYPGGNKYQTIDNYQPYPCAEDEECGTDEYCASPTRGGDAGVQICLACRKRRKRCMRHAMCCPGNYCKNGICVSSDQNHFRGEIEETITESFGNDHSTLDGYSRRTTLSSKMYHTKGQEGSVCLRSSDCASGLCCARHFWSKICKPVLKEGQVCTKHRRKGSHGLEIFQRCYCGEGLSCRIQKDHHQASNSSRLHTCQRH
# Fibroblast growth factor 10 (Homo sapiens), sequence (O15520 whole entry, looked up): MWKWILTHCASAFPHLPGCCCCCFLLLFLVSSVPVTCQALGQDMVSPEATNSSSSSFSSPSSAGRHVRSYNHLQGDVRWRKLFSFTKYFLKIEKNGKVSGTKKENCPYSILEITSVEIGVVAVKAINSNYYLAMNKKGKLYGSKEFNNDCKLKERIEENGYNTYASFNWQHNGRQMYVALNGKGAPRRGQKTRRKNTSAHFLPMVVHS
# Torsin-1A-interacting protein 1 (Homo sapiens), sequence (Q5JTV8 whole entry, looked up): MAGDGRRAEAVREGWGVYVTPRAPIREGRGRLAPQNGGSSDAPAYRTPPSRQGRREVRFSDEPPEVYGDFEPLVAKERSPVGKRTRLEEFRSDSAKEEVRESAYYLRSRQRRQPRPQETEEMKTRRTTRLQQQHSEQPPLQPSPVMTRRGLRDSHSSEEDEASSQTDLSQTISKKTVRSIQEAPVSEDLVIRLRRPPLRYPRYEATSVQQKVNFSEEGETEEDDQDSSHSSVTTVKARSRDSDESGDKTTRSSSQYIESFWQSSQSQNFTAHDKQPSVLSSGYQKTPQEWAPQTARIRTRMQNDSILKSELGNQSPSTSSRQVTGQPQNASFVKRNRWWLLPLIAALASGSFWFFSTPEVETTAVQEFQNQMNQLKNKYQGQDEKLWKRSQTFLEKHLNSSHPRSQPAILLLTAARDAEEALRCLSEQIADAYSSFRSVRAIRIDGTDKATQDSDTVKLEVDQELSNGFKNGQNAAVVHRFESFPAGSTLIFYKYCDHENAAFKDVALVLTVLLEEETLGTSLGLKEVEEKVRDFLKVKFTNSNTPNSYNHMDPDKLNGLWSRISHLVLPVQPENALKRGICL
# Follistatin-related protein 3 (Homo sapiens), sequence (O95633 whole entry, looked up): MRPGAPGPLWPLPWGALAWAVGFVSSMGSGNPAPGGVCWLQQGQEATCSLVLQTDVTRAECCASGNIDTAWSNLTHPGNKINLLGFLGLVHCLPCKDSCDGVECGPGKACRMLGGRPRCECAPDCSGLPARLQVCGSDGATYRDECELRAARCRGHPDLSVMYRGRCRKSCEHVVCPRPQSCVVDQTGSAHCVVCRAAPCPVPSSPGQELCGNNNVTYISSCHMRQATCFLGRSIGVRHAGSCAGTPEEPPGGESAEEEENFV
# Epidermal growth factor receptor (Homo sapiens), sequence (P00533 whole entry, looked up): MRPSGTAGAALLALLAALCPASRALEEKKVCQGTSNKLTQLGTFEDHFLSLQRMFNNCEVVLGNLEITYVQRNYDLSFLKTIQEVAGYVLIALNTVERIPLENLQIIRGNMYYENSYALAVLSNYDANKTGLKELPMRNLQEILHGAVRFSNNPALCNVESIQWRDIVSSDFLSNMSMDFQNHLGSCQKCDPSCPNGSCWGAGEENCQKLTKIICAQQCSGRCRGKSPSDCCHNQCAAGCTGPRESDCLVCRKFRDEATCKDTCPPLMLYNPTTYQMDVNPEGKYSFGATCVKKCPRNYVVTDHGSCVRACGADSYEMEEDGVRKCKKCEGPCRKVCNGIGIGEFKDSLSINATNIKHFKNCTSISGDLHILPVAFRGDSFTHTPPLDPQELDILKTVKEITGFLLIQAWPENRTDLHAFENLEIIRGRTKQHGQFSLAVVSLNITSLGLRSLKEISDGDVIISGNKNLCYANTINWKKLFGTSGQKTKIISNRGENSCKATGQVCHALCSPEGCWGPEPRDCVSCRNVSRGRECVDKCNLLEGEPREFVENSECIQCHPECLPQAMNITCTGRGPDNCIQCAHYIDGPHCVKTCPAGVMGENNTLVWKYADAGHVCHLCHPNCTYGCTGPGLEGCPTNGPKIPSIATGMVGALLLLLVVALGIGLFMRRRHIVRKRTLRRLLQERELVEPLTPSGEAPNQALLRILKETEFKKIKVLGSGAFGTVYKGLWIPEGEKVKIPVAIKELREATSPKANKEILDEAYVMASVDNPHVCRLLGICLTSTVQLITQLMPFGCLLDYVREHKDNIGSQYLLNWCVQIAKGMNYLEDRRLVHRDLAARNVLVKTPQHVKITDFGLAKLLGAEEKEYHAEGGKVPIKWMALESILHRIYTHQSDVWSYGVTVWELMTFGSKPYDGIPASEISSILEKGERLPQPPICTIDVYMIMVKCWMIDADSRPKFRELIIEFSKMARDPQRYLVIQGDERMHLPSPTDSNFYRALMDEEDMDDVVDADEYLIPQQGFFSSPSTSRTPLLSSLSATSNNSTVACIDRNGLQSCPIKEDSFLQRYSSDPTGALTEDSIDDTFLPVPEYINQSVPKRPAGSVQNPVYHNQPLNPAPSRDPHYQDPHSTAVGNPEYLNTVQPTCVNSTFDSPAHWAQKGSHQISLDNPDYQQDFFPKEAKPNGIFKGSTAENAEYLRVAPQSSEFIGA
# Left-right determination factor 2 (Homo sapiens), sequence (O00292 whole entry, looked up): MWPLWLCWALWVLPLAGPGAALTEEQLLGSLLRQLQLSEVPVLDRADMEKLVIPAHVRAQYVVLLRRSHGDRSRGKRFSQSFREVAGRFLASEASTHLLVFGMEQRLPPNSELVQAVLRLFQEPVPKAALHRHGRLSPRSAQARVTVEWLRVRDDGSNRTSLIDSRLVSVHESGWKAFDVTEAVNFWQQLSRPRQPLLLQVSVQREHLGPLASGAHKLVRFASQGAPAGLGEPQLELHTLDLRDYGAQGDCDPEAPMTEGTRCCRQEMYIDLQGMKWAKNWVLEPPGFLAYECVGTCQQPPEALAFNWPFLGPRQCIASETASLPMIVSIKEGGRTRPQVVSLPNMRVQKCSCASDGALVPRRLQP
Compound,composite z-score [1],composite z-score [2],composite z-score [3],z-score [4],composite z-score [5],composite z-score [6],composite z-score [7],composite z-score [8],composite z-score [9],composite z-score [10],composite z-score [11],z-score [12],composite z-score [13],composite z-score [14],composite z-score [15],composite z-score [16],composite z-score [17],composite z-score [18],composite z-score [19],composite z-score [20]
COCCOC(=O)N1C(=O)[C@@]2(c3ccccc31)[C@H](C(=O)N1CCc3cc(OC)c(OC)cc3C1)[C@H]1C(=O)O[C@H](c3ccccc3)[C@H](c3ccccc3)N1[C@@H]2c1ccc(OCCO)cc1,1.33,0.232,0.395,-1.27 (inactive),1.15,1.01,0.565,0.473,0.235,0.0475,1.02,-1.39,0.295,1.28,0.366,-0.147,-0.0863,0.495,1.05,0.663
COCCOC(=O)N1C(=O)[C@@]2(c3cc(C#Cc4ccc(OC)cc4)ccc31)[C@H](c1ccc(OCCO)cc1)N1[C@H](c3ccccc3)[C@H](c3ccccc3)OC(=O)[C@H]1[C@@H]2C(=O)N1CCN(c2ncccn2)CC1,-0.0214,0.775,0.257,-0.449 (inactive),0.703,1.28,0.667,1.27,1.28,-0.0857,0.819,-1.45,1.08,1.12,0.715,-0.0585,-0.26,0.0308,0.391,0.953
C=CCOC(=O)[C@@H]1[C@H]2C(=O)O[C@H](c3ccccc3)[C@H](c3ccccc3)N2[C@H](c2ccc(OCCOC(=O)[C@H]3C[C@H]4C(=O)N5CCC[C@H]5C(=O)N4[C@H]3c3ccc(O)cc3)cc2)[C@@]12C(=O)Nc1ccc(I)cc12,1.62,0.158,0.0375,-1.27 (inactive),1.17,1.34,0.785,1.14,0.986,0.379,0.453,-1.5,0.928,1.02,-0.181,-0.203,0.285,-0.326,0.65,1.61
COC(=O)[C@@]1(Cc2ccc(F)cc2)[C@H]2c3cc(C(=O)N4CCCC4)n(Cc4ccc(S(C)(=O)=O)cc4)c3C[C@H]2CN1C(=O)c1ccccc1,1.2,1.14,0.949,-0.501 (inactive),0.598,0.108,0.771,0.473,0.328,1.38,1.38,-1.88,0.533,1.36,1.05,0.25,0.232,1.89,0.186,0.453
Cc1ccc(S[C@]2(C(=O)NCCCN(C)C)CC(=O)N(Cc3ccccc3C(F)(F)F)[C@@H]2c2ccc(CO)cc2)cc1,-1.14,0.631,0.95,0.375 (inactive),-0.904,-0.761,-0.636,-1.47,-0.798,0.94,-0.812,-0.767,-1.89,-0.168,0.0625,-0.0944,0.0893,0.216,0.122,0.266
COc1ccccc1CN1C(=O)c2ccccc2[C@@H](C(=O)NC2CC2)[C@@H]1c1ccc(CO)cc1,0.743,0.667,0.556,0.0463 (inactive),1.27,1.28,0.521,1.44,1.23,0.633,0.0772,-1.3,0.57,0.522,-0.779,-0.0512,0.257,-0.519,0.0469,1.3
C=CCNC(=O)[C@@H]1[C@H]2C(=O)O[C@H](c3ccccc3)[C@H](c3ccccc3)N2[C@H](c2ccc(O)cc2)[C@@]12C(=O)Nc1ccc(C#CCNC(N)=O)cc12,0.213,-0.3,0.778,0.788 (inactive),0.0464,-0.489,-0.219,-0.164,-0.732,-0.0122,1.28,-0.365,-1.09,-0.0555,-0.28,-0.124,0.157,-0.125,1.4,-0.234
[N-]=[N+]=Nc1ccccc1[C@H]1OC(c2ccc(OCCCO)cc2)=N[C@@]1(CCS(=O)(=O)c1ccccc1)C(=O)NCC(O)CO (stereo not given in full),1.47,0.766,0.95,-0.662 (inactive),1.24,0.933,-0.214,0.505,-0.415,0.899,1.46,-0.604,-0.671,1.15,0.211,0.027,0.0611,-0.62,1.93,1.21
Cc1nc2cc(Br)ccc2c(=O)o1,-0.319,-0.0717,-0.267,0.502 (inactive),0.543,0.778,0.427,0.846,0.436,0.435,0.686,-0.569,0.4,0.66,0.202,-0.198,-0.481,-0.483,0.197,0.206
O=C1C2C=CC(C(O)Cc3ccccc3)N(n3cnnc3)C2C(=O)N1Cc1ccccc1 (stereo not given),0.386,0.73,0.868,-0.195 (inactive),0.33,0.0704,-0.216,-0.294,-0.387,0.825,0.625,-0.53,-0.262,0.841,0.471,0.127,-0.007,0.908,0.955,0.165
